# Measured values taken from PubChem BioAssay (NCATS).
# Results filed as inconclusive are left out. The source made the active and inactive calls. Calls follow the shape of the dose curve; as a rule, active = well fitted cell-killing curve with a large enough effect; inconclusive = small, poorly fitted or top-dose-only effect; inactive = flat fitted curve, though single readings scatter.
# Assay: qHTS of pediatric cancer cell lines to identify multiple opportunities for drug repurposing: Primary screen for DAOY cells (AID 1347090); also: nearly all actives have a fitted effect of over 55% in size
# Settings: DAOY medulloblastoma viability, CellTiter-Glo luminescence, 48 h; series mostly up to 46 µM
# Excerpt: Drug repurposing or repositioning has been offered as a strategy for drug development in oncology programs. This approach has special potential for childhood cancers and other rare or orphan diseases, where the expected return on new drug development has been a disincentive to pharmaceuticals.
# In this project we exploit the poly-pharmacology of drugs to discover new indications via phenotypic screening of a panel of 19 well-characterized cell lines derived from solid tumors seen in children and adolescents. The goal is to identify approved drugs with previously unrecognized anticancer properties that has the potential to reveal new mechanisms and biological processes involved in carcinogenesis or drug resistance. We employed a titration-based paradigm (quantitative high-throughput screening or qHTS), where all compounds were tested at multiple concentrations for their effect on cell viability. Concentration-response curves (CRCs) were derived directly from the primary screen, and both potency and efficacy values were used to identify compounds with robust bioactivity profiles. We screened the NIH Chemical Genomics Center (NCGC) Pharmaceutical Collection (NPC) and Mechanism Interrogation Plate (MIPE) small molecule collections of approved and investigational compounds against these cell lines; and measured metabolically active cells after 48 hours of compound treatment as a proxy for cell viability.
# Assay Submitter: Nathalia J. Martinez, National Center for Advancing Translational Sciences, National Institutes of Health, Rockville, MD, USA; email: natalia.martinez@nih.gov
# [1] Shen, M et al. Quantitative high-throughput phenotypic screening of pediatric cancer cell lines identifies multiple opportunities for drug repurposing. Oncotarget 2017 Dec 19;9(4):4758-4772. PMID 29435139.
# The cells were obtained from University of North Carolina (UNC), Pediatric Preclinical Testing Program (PPT), and Coriell Institute (CI).
# qHTS cell viability assay:
# Cells were assayed in growth media at a density of 500-1,000 cells/well. Five microliters of cells were dispensed into 1,536-well, white, solid-bottom, TC-treated plates (Greiner Bio One) using a multidrop dispenser and incubated at 37 degrees C, 5% CO2, under a humidified atmosphere for 5 hours. Twenty-three nanoliters of compounds and controls (neutral control DMSO or positive control bortezomib at final concentration of 2.3 µM) were subsequently transferred by Kalypsys pintool. For primary screens, the MIPE collection was tested at 11-point dilutions (final concentrations range from 0.78 nM to 46 µM) and the NPC collection at 8-point dilutions (final concentrations range from 0.59 nM to 46 µM). Compounds tested in follow-up screens were assayed at 11-point dilutions. Cells were incubated for 48 hours, followed by addition of 3 uL of CellTiter-Glo (Promega). After a 15 min incubation at room temperature, samples were analyzed for luminescence intensity using a ViewLux High-throughput CCD imager equipped with clear filters.
# Potency is read from the fitted curve at half-maximal effect.
row,SMILES,Potency
1,Cc1ccc(C(=O)Nc2ccc(CN3CCN(C)CC3)c(C(F)(F)F)c2)cc1C#Cc1cnc2cccnn12,18.7 µM (active)
2,COc1cccc2nc(-c3cccs3)nc(NN3C(=O)C=C(C)C3=O)c12,2.35 µM (active)
3,Cc1cc(C(=O)N2CCN(c3cccc(Cl)c3)CC2)n(-c2ccccc2)n1,0.743 µM (active)
4,CC(C)c1cnn2c(NCc3ccccc3)cc(N[C@@H](CO)[C@H](O)CO)nc12,0.372 µM (active)
5,COc1cc(C(=O)NS(=O)(=O)c2ccccc2C)ccc1Cc1cn(C)c2ccc(NC(=O)OC3CCCC3)cc12,29.6 µM (active)
6,CNC(=O)CN1CCC(Oc2cc3c(Nc4cccc(Cl)c4F)ncnc3cc2OC)CC1,0.0093 µM (active)
7,CNC(=O)c1c(F)cccc1Nc1nc(Nc2cc3c(cc2OC)CCN3C(=O)CN(C)C)nc2[nH]ccc12,0.118 µM (active)
8,CC(NCc1ccc2c(c1)nc(NC(=O)c1ccc(-c3cn[nH]c3)s1)n2CC(C)(C)O)C(C)(C)C (stereo not given),2.96 µM (active)
9,O=C(NC1CCNCC1)c1[nH]ncc1NC(=O)c1c(Cl)cccc1Cl,1.18 µM (active)
10,Nc1ccc(S(=O)(=O)Nc2ncccn2)cc1,inactive
11,O=C(O)Cn1nnc(-c2cc(N3CCC(Oc4cc(F)ccc4Br)CC3)no2)n1,inactive
12,Cc1cn(-c2cc(NC(=O)c3ccc(C)c(Nc4nccc(-c5cccnc5)n4)c3)cc(C(F)(F)F)c2)cn1,inactive
13,CNC(=O)c1ccccc1Nc1nc(Nc2ccc(N3CCOCC3)cc2OC)ncc1Cl,14.8 µM (active)
14,CCN1CCN(Cc2ccc(-c3cc4c(N[C@H](C)c5ccccc5)ncnc4[nH]3)cc2)CC1,0.001 µM (active)
15,CC[C@H](CO)Nc1nc(NCc2ccccc2)c2ncn(C(C)C)c2n1,23.5 µM (active)
16,Nc1ncnc2c1c(-c1cccc(OCc3ccccc3)c1)cn2C1CC(CN2CCCC2)C1 (stereo not given),inactive
17,O=C(CCCCCCC(=O)Nc1ccc([C@H]2O[C@@H](CSc3nc(-c4ccccc4)c(-c4ccccc4)o3)C[C@@H](c3ccc(CO)cc3)O2)cc1)NO,11.8 µM (active)
18,CCN(CC)CCNC(=O)c1ccc2nc(-c3ccccc3)c(-c3ccc(CN4CCC(n5c(=O)[nH]c6ccccc65)CC4)cc3)nc2c1,23.5 µM (active)
19,CC1(C)CCC(c2ccc(Cl)cc2)=C(CN2CCN(c3ccc(C(=O)NS(=O)(=O)c4ccc(N[C@H](CCN5CCOCC5)CSc5ccccc5)c(S(=O)(=O)C(F)(F)F)c4)cc3)CC2)C1,7.43 µM (active)
20,CCn1nnc2c(N3CCOCC3)nc(-c3ccc(NC(=O)Nc4ccc(C(=O)N5CCN(C)CC5)cc4)cc3)nc21,0.235 µM (active)

row,SMILES,Potency
1,Nc1ccccc1NC(=O)c1ccc(CNC(=O)OCc2cccnc2)cc1,4.69 µM (active)
2,O=C(Cc1ccc(-c2ccc(OCCN3CCOCC3)cc2)cn1)NCc1ccccc1,0.0372 µM (active)
3,N#Cc1c(O)c2c(-c3ccc(-c4ccccc4O)cc3)csc2[nH]c1=O,inactive
4,CCN(CC)CCCCNc1ncc2cc(-c3cc(OC)cc(OC)c3)c(NC(=O)NC(C)(C)C)nc2n1,inactive
5,CC=C1NC(=O)[C@H]2CSSCCC=C[C@H](CC(=O)N[C@H](C(C)C)C(=O)N2)OC(=O)[C@H](C(C)C)NC1=O,0.0296 µM (active)
6,c1nc2nc(Nc3ccc(N4CCOCC4)cc3)nc(NC3CCCCC3)c2[nH]1,18.7 µM (active)
7,Cc1ccc(NC(=O)C2(c3ccc4c(c3)OC(F)(F)O4)CC2)nc1-c1cccc(C(=O)O)c1,0.469 µM (active)
8,COC(=O)Nc1nc2ccc(C(=O)c3ccc(F)cc3)cc2[nH]1,0.743 µM (active)
9,NC(=O)Nc1cc(-c2cccc(F)c2)sc1C(=O)N[C@H]1CCCNC1,1.87 µM (active)
10,CCn1cc(-c2ccnc3[nH]c(-c4cccc(CN(C)C)c4)cc23)c(-c2ccc(NC(=O)N(C)C)cc2)n1,5.9 µM (active)
11,COC(=O)Nc1ccc(-c2nc(N3CCOCC3)c3cnn(C4CCN(Cc5cccnc5)CC4)c3n2)cc1,4.69 µM (active)
12,Cc1cnc(-c2cnc(NCCNc3ccc(C#N)cn3)nc2-c2ccc(Cl)cc2Cl)[nH]1,14.8 µM (active)
13,C=C1C(=CC=C2CCCC3(C)[C@@H]([C@H](C)C=CC=CC(O)(CC)CC)CC[C@@H]23)C[C@@H](O)C[C@@H]1O (stereo not given in full),23.5 µM (active)
14,CCS(=O)(=O)c1cccc(-c2cc(C(=O)NC3CCN(C)CC3)c(C)c3[nH]c4ncc(C)cc4c23)c1,14.8 µM (active)
15,Clc1cccc(-n2nnnc2NCc2ccccc2Oc2ccccn2)c1Cl,inactive
16,CC1(C)OC2=C(C(=O)c3ccccc3C2=O)[C@H](NCc2ccccc2)[C@H]1O,5.9 µM (active)
17,CCC(=C(c1ccccc1)c1ccc(OCCN(C)C)cc1)c1ccccc1,inactive
18,O=C(NCCCNc1nc(Nc2cccc(NC(=O)N3CCCC3)c2)ncc1I)c1cccs1,14.8 µM (active)
19,Nc1nc(Nc2ccc(S(N)(=O)=O)cc2)nn1C(=O)c1c(F)cccc1F,11.8 µM (active)
20,CC1COC2(CCN(c3nc(=O)c4cc(C(F)(F)F)cc([N+](=O)[O-])c4s3)CC2)O1 (stereo not given),inactive
